Reference: PubChem BioAssay

Key:
[1] = tested on: Human papillomavirus type 1a protein E7 (residues 44-93); test: small molecules binding HPV E7 44-93 – biochemical, small-molecule microarray, residues 44-93, 635 nm fluorescence, primary screen (AID 1108); details: fluorescence 635 nm, higher = more signal;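 also: E7 fragment applied at 1 µg/mL in TBST for 1 h at 4 C; score combines spot fluorescence with its signal to noise ratio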
[2] = hepatitis C replication reporter changes, two-sided – Huh7 cells, luciferase reporter, HCV replication inhibitor project, primary screen (AID 1109); details: Huh7 HCV replicon luciferase reporter, 48 h; higher = more signal;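 also: huh7 hepatoma cells harbouring a luciferase neomycin HCV replicon reporter; luciferase luminescence as measure of HCV replicon replication; test concentration not given here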
[3] = target: Left-right determination factor 2 (Homo sapiens) (UniProt O00292); test: small molecules binding LEFTY2 protein – biochemical, small-molecule microarray, 635 nm fluorescence scan, primary screen (AID 1110); details: higher = more signal
Sequence of Left-right determination factor 2 (Homo sapiens) (O00292 whole entry, looked up): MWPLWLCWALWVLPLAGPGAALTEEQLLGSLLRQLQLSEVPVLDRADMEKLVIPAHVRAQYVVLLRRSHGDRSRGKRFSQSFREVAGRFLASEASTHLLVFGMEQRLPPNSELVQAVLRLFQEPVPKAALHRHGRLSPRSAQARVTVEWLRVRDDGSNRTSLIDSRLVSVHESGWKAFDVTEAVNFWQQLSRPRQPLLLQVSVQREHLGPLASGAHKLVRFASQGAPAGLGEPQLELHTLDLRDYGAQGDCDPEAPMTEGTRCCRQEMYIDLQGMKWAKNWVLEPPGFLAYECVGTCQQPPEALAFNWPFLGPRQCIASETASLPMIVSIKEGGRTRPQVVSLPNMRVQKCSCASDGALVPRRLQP

[4] = target: Calmodulin-1 (Homo sapiens) (UniProt P0DP23); test: small molecules binding calmodulin-1 with EGTA – biochemical, small-molecule microarray, Cy5-labelled CALM1, profiling panel (AID 1111); details: Cy5-CALM1 binding fluorescence, higher = more signal;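 also: labelled calmodulin applied in Tris saline Tween buffer holding calcium plus EGTA and DTT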
[5] = target: Calmodulin-1 (Homo sapiens) (UniProt P0DP23); test: small molecules binding Ca-loaded calmodulin-1 – biochemical, small-molecule microarray, Cy5-labelled CALM1, plus calcium, artefact control for SMM control-protein annotation, profiling panel (AID 1112); details: Cy5-CALM1 binding fluorescence, higher = more signal;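 also: score merges spot fluorescence with signal to noise from triplicate slides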
[6] = probe aWnt5a binding to arrayed compounds – biochemical, biotinylated probe, 635/667 nm fluorescence, primary screen (AID 1113); details: small-molecule microarray, higher = more signal;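 also: score merges 667 nm fluorescence intensity with signal-to-noise per printed feature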
[7] = probe aShh binding to arrayed compounds – biochemical, biotinylated probe, 635/667 nm fluorescence, primary screen (AID 1114); details: small-molecule microarray, higher = more signal;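 also: probe is biotin-labelled aShh protein from a stem cell growth factor screen; measures binding of labelled protein to compounds printed on the slide; score merges feature fluorescence at 667 nm with signal-to-noise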
[8] = probe aNog binding to arrayed compounds – biochemical, biotinylated probe, 635/667 nm fluorescence, primary screen (AID 1115); details: small-molecule microarray, higher = more signal;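 also: probe is biotinylated aNog protein used at 0.15 µg/mL for 1 h at 4 C; z-score combines 667 nm fluorescence of each spot with its signal to noise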
[9] = target: Torsin-1A-interacting protein 1 (Homo sapiens) (UniProt Q5JTV8); test: compound microarray binding of lysate hLAP1 – cell lysate, small-molecule microarray, COS7 lysate, 635/667 nm fluorescence, primary screen (AID 1116); details: 635 nm fluorescence, higher = more signal
Sequence of Torsin-1A-interacting protein 1 (Homo sapiens) (Q5JTV8 whole entry, looked up): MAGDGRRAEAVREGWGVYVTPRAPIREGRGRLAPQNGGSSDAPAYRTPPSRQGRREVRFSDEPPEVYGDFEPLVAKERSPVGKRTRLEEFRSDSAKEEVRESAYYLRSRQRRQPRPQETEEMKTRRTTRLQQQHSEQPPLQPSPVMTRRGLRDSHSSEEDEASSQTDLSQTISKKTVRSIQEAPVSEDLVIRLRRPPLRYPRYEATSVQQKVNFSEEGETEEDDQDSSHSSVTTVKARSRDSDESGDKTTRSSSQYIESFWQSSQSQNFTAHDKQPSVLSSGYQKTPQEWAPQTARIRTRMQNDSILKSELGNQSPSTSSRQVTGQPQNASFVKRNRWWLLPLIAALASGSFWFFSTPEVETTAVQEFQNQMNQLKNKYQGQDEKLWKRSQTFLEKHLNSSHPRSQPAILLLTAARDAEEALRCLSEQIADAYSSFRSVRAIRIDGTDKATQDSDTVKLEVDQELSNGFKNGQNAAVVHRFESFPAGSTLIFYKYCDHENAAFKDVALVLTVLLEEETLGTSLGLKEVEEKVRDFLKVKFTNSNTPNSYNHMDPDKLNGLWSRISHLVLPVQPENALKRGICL

[10] = target: Alpha-bungarotoxin (Bungarus multicinctus) (UniProt P60615); test: compounds binding labelled alpha-BTX control protein – biochemical, small-molecule microarray, Alexa647 label, 635/667 nm fluorescence, artefact control for SMM control protein annotation, profiling panel (AID 1117); details: alpha-BTX-A647 binding fluorescence, higher = more signal
Sequence of Alpha-bungarotoxin (Bungarus multicinctus) (P60615 whole entry, looked up): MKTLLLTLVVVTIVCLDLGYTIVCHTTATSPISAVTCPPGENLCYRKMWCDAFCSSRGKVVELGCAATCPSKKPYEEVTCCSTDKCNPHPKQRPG

SMILES: CO[C@H]1O[C@H](CO)[C@@H](OC(=O)Nc2ccc3c(c2)OCO3)[C@H](OC(=O)Nc2ccc3c(c2)OCO3)[C@@H]1OC(=O)Nc1ccc2c(c1)OCO2
- composite z-score [1]: 1.49
- z-score [2]: 0.158
- composite z-score [3]: 0.472
- composite z-score [4]: 1.88
- composite z-score [5]: -0.745
- composite z-score [6]: 0.0618
- composite z-score [7]: 0.313
- composite z-score [8]: 0.909
- composite z-score [9]: 1.25
- composite z-score [10]: 1.7

SMILES: COc1cccc(C)c1NC(=O)O[C@H]1[C@H](OC(=O)Nc2ccccc2-c2ccccc2)[C@H](OC(=O)Nc2ccccc2-c2ccccc2)[C@@H](OC)O[C@@H]1CO
- composite z-score [1]: 1.41
- z-score [2]: -2.36
- composite z-score [3]: 0.679
- composite z-score [4]: 1.72
- composite z-score [5]: 0.11
- composite z-score [6]: 0.0304
- composite z-score [7]: -0.0192
- composite z-score [8]: -0.518
- composite z-score [9]: 1.26
- composite z-score [10]: 0.688

SMILES: COc1ccc([Si](C)(C)[C@@H]2[C@@H](CCO)O[C@]3(C(=O)N(Cc4ccccc4)c4ccc(N5CCOC5=O)cc43)[C@H]2C)cc1
- composite z-score [1]: 1.35
- z-score [2]: -4.17
- composite z-score [3]: 0.217
- composite z-score [4]: 0.623
- composite z-score [5]: 0.521
- composite z-score [6]: 0.394
- composite z-score [7]: -0.0793
- composite z-score [8]: 0.0139
- composite z-score [9]: 0.855
- composite z-score [10]: 1.09

SMILES: C=C(COC)C(=O)CC[C@@H](OC(C)=O)c1cccc(OCCO)c1
- composite z-score [1]: -0.297
- z-score [2]: -2.41
- composite z-score [3]: -0.278
- composite z-score [4]: -0.582
- composite z-score [5]: -0.909
- composite z-score [6]: -0.0403
- composite z-score [7]: -0.214
- composite z-score [8]: -0.0827
- composite z-score [9]: 0.578
- composite z-score [10]: -0.485

SMILES: CC1=C2[C@@H](CCc3ccccc3)OB(O)C[C@@H]2[C@@H]2C(=O)N(Cc3ccccc3)C(=O)[C@@H]2C1
- composite z-score [1]: -0.125
- z-score [2]: -0.873
- composite z-score [3]: 0.809
- composite z-score [4]: -0.122
- composite z-score [5]: -0.605
- composite z-score [6]: -0.0869
- composite z-score [7]: -0.0709
- composite z-score [8]: -0.314
- composite z-score [9]: 0.59
- composite z-score [10]: 0.659

SMILES: [N-]=[N+]=Nc1ccccc1C[C@]1(C(=O)NCC(O)CO)COC(c2ccc(OCCCO)cc2)=N1 (stereo not given in full)
- composite z-score [1]: 0.776
- z-score [2]: -0.677
- composite z-score [3]: -0.314
- composite z-score [4]: 1.32
- composite z-score [5]: 0.37
- composite z-score [6]: -0.132
- composite z-score [7]: 0.275
- composite z-score [8]: -0.236
- composite z-score [9]: 2.01
- composite z-score [10]: -0.633

SMILES: Cc1ccc(S[C@]2(C(=O)NCC(F)(F)F)CC(=O)N(Cc3cc(C(F)(F)F)cc(C(F)(F)F)c3)[C@@H]2c2ccc(CO)cc2I)cc1
- composite z-score [1]: -0.886
- z-score [2]: -0.964
- composite z-score [3]: -0.868
- composite z-score [4]: -0.364
- composite z-score [5]: 0.0808
- composite z-score [6]: -0.231
- composite z-score [7]: -0.0035
- composite z-score [8]: -0.426
- composite z-score [9]: -0.152
- composite z-score [10]: -0.379

SMILES: O[C@@H](Cc1ccccc1)[C@@H](/C=C/C1CC1)N(CC#Cc1ccccc1)Cc1ccccc1Br
- composite z-score [1]: -0.0988
- z-score [2]: -2.71
- composite z-score [3]: -0.804
- composite z-score [4]: -0.582
- composite z-score [5]: 0.282
- composite z-score [6]: -0.203
- composite z-score [7]: -0.0769
- composite z-score [8]: -0.224
- composite z-score [9]: -0.183
- composite z-score [10]: -0.288

SMILES: CO[C@H]1O[C@H](CO)[C@@H](OC(=O)Nc2ccc(Br)cc2)[C@@H]2OC(=O)[C@@H](Cc3ccccc3)C/C=C/C[C@H](Cc3ccccc3)C(=O)O[C@@H]12
- composite z-score [1]: 0.816
- z-score [2]: -3.75
- composite z-score [3]: 0.142
- composite z-score [4]: 0.534
- composite z-score [5]: 0.149
- composite z-score [6]: 0.218
- composite z-score [7]: 0.0483
- composite z-score [8]: 1.04
- composite z-score [9]: 0.325
- composite z-score [10]: 0.804

SMILES: C=CCOC(=O)[C@@H]1[C@H]2C(=O)O[C@H](c3ccccc3)[C@H](c3ccccc3)N2[C@H](c2ccc(OCCOC(=O)[C@@H]3C[C@@H]4C(=O)N[C@@H](CCCC[N+](C)(C)C)C(=O)N4[C@@H]3c3ccc(O)cc3)cc2)[C@@]12C(=O)Nc1ccc(I)cc12
- composite z-score [1]: 1.41
- z-score [2]: -0.282
- composite z-score [3]: 0.459
- composite z-score [4]: -0.14
- composite z-score [5]: -0.521
- composite z-score [6]: -0.112
- composite z-score [7]: 0.614
- composite z-score [8]: 0.559
- composite z-score [9]: 1.36
- composite z-score [10]: 0.923

SMILES: O=C1CS(=O)(=O)C(c2cccc([N+](=O)[O-])c2)N1c1ccccc1 (stereo not given)
- composite z-score [1]: -0.611
- z-score [2]: -0.376
- composite z-score [3]: 0.432
- composite z-score [4]: 0.0568
- composite z-score [5]: -0.177
- composite z-score [6]: 0.157
- composite z-score [7]: 0.122
- composite z-score [8]: -0.217
- composite z-score [9]: 1.49
- composite z-score [10]: 1.98

SMILES: CCOC(=O)C[C@H]1[C@H](OC(=O)c2cc3ccccc3oc2=O)[C@@H](NC(=O)c2ccccc2)c2cc(OCCCO)ccc2N1C(=O)c1ccccc1
- composite z-score [1]: 0.119
- z-score [2]: -0.148
- composite z-score [3]: 0.535
- composite z-score [4]: -0.0848
- composite z-score [5]: -0.782
- composite z-score [6]: -0.0718
- composite z-score [7]: 0.0121
- composite z-score [8]: -0.108
- composite z-score [9]: 0.203
- composite z-score [10]: 0.139

SMILES: Cc1ccc(S[C@]2(C(=O)NC(C)C)CC(=O)N(Cc3cc(C(F)(F)F)cc(C(F)(F)F)c3)[C@@H]2c2ccc(CO)cc2)cc1
- composite z-score [1]: -0.411
- z-score [2]: -0.343
- composite z-score [3]: -1.76
- composite z-score [4]: -0.491
- composite z-score [5]: 0.0262
- composite z-score [6]: 0.0857
- composite z-score [7]: -0.393
- composite z-score [8]: -0.143
- composite z-score [9]: 0.0702
- composite z-score [10]: 0.26

SMILES: C#CCN([C@@H](Cc1ccccc1)C(=O)OC)[C@@H](/C=C/C1CC1)[C@H](O)Cc1ccccc1
- composite z-score [1]: -0.447
- z-score [2]: -3.13
- composite z-score [3]: 0.0156
- composite z-score [4]: -0.979
- composite z-score [5]: -1.54
- composite z-score [6]: -0.217
- composite z-score [7]: -0.0553
- composite z-score [8]: -0.352
- composite z-score [9]: 0.483
- composite z-score [10]: 0.0673

SMILES: COc1ccc([C@H]2OC[C@@H]3C[C@H](Cc4ccccc4)C(=O)N32)cc1
- composite z-score [1]: 0.156
- z-score [2]: -2.66
- composite z-score [3]: 0.367
- composite z-score [4]: 0.106
- composite z-score [5]: -0.668
- composite z-score [6]: 0.188
- composite z-score [7]: 0.111
- composite z-score [8]: -0.113
- composite z-score [9]: 0.373
- composite z-score [10]: 1.59

SMILES: C=CC[C@]1(C(=O)N2CCOCC2)COC(c2ccc(OCCCO)cc2)=N1
- composite z-score [1]: 1.53
- z-score [2]: -0.164
- composite z-score [3]: -0.233
- composite z-score [4]: 1.64
- composite z-score [5]: -0.497
- composite z-score [6]: -0.0236
- composite z-score [7]: 0.381
- composite z-score [8]: 1.11
- composite z-score [9]: 1.98
- composite z-score [10]: 2.21

SMILES: COc1ccc([Si](C)(C)[C@@H]2[C@@H](CC(=O)N3CCC[C@H]3CO)O[C@]3(C(=O)N(Cc4cccc(N5C(=O)COc6ccccc65)c4)c4ccccc43)[C@H]2C)cc1
- composite z-score [1]: 1.35
- z-score [2]: -4.2
- composite z-score [3]: 0.486
- composite z-score [4]: 1.49
- composite z-score [5]: 0.343
- composite z-score [6]: 0.0215
- composite z-score [7]: 0.131
- composite z-score [8]: -0.368
- composite z-score [9]: 1.41
- composite z-score [10]: 0.678
